Results taken from PubChem BioAssay (Tox21).
Several values for one entry are separate records, joined by “and”; a condition that tells them apart may be missing. Identical values can stand only once. Results filed as inconclusive are left out. Entries that show only a call come without a potency. The source holds several records for some structures; these can differ, active in one and inactive in another. Activity calls are given as the source filed them. The call rests on the fitted dose curve; in most records, active means well fitted curve in the direction sought with a large enough effect in the repeat runs; inconclusive means weak or mixed curves; inactive means no such curve, though single readings can be large; an effect the other way counts as inactive or inconclusive.

Legend:
[1] = Human pregnane X receptor (PXR) small molecule agonists, qHTS cell viability counter screen (AID 1346977); further: nearly all actives have a fitted effect of over 50% in size; further: potency means the concentration at half of the fitted maximal effect
Summary of the method: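 Same-well viability read: CellTiter-Fluor added after 23 hr compound exposure, fluorescence measured 1 hr later. Cells were PXR-Luc HepG2 seeded at 2,000/well in 5% charcoal-stripped FBS medium, rested 5 hr before dosing at 37 C.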

[2] = Caspase-3/7 induction in HepG2 cells by small molecules, qHTS assay (AID 1346978); further: nearly all actives have a fitted effect of over 15% in size; further: potency means the concentration at half of the fitted maximal effect
Summary of the method: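 Wild-type HepG2 cells (2,000/well) were settled 5 h at 37 C, 5% CO2, then exposed to compounds in DMSO for 17 h. Caspase-3/7 activity was read by luminescence 30 min after adding Caspase-Glo 3/7 reagent at room temperature.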

[3] = Caspase-3/7 induction in CHO-K1 cells by small molecules, qHTS cell viability counter screen (AID 1346979); further: nearly all actives have a fitted effect of over 35% in size; further: potency means the concentration at half of the fitted maximal effect
Summary of the method: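 Cytotoxicity counter screen: CellTiter-Fluor added to compound-treated wild-type CHO-K1 cells at 16 h (37C, 5% CO2), fluorescence measured 1 h later; same wells as caspase-3/7 measurement.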

[4] = Caspase-3/7 induction in CHO-K1 cells by small molecules, qHTS assay (AID 1346980); further: nearly all actives have a fitted effect of over 15% in size; further: potency means the concentration at half of the fitted maximal effect
Summary of the method: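 Wild-type cells were seeded at 1,500 per well and settled 5 hr at 37 C, 5% CO2, then exposed to DMSO-dissolved compounds for 17 hr. Caspase-Glo 3/7 reagent was added, and luminescence was read after 30min at room temperature.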

[5] = Caspase-3/7 induction in HepG2 cells by small molecules, qHTS cell viability counter screen (AID 1346981); further: nearly all actives have a fitted effect of over 30% in size; further: potency means the concentration at half of the fitted maximal effect; on activity change, negative = cytotoxicity: series mostly up to about 92 µM
Summary of the method: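 Counter screen for cytotoxicity: HepG2 exposed 16 hr to compounds, then CellTiter-Fluor viability signal (fluorescence, 1 hr reagent incubation).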

[6] = biological target: Nuclear receptor subfamily 1 group I member 2 (Homo sapiens) (UniProt O75469); experiment: Human pregnane X receptor (PXR) small molecule agonists, qHTS assay (AID 1346982); further: nearly all actives have a fitted effect of over 35% in size; further: potency means the concentration at half of the fitted maximal effect
Summary of the method: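 Luminescence (ONE-Glo, 30 min RT) after 24 hr compound exposure of PXR-Luc HepG2 cells; cells rested 5 hr post-plating in 5% charcoal-stripped FBS medium.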

[7] = biological target: Cytochrome P450 2D6 (Homo sapiens) (UniProt P10635); experiment: Cytochrome P450 Family 2 Subfamily D Member 6 (CYP2D6) small molecule antagonists: luciferase reporter qHTS assay (AID 1671196); further: nearly all actives have a fitted effect of over 50% in size; further: potency means the concentration at half of the fitted maximal effect
Summary of the method: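 Inhibition of CYP2D6 was gauged by loss of luminescence, since light produced tracks the luciferin generated from a proluciferin substrate. A 10 min room-temperature preincubation preceded 1 h NADPH-supported turnover.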

[8] = biological target: Nuclear receptor subfamily 1 group I member 2 (Rattus norvegicus) (UniProt Q9R1A7); experiment: Rat pregnane X receptor (rPXR) activation by small molecules, qHTS assay (AID 1346983); conditions: rPXR luciferase reporter cells, One-Glo luminescence, 24 h; max activation: stronger effect = higher value; further: nearly all actives have a fitted effect of over 20% in size
Summary of the method: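 Cell-based rPXR luciferase reporter assay, 2,000 cells per well, rested 5hr at 37 C before compound addition in DMSO, then 24 hr at 37 C. One-Glo reagent was added and luminescence read after 30 min at room temperature.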

[9] = biological target: Nuclear receptor subfamily 1 group I member 2 (Homo sapiens) (UniProt O75469); experiment: CYP3A4 induction through human pregnane X receptor (PXR) by small molecules, qHTS assay (AID 1346984); further: nearly all actives have a fitted effect of over 40% in size
Summary of the method: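 DPX-2 reporter cells; 24h cpd, 37C; Luciferin-IPA 3uM final x3h; One-Glo 30 min RT; lumi read.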

[10] = biological target: Nuclear receptor subfamily 1 group I member 2 (Homo sapiens) (UniProt O75469); experiment: Human pregnane X receptor (PXR) activation by small molecules, qHTS assay (AID 1346985); further: nearly all actives have a fitted effect of over 40% in size
Summary of the method: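 DPX-2 cells (HepG2 co-transfected with a PXR response element and a CYP3A4-promoter luciferase construct) were seeded at 2,000 per well, rested 5 hr at 37C, then exposed to DMSO-dissolved compounds for 24 hr. Activation was read as luciferase luminescence.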

Chain of Nuclear receptor subfamily 1 group I member 2 (Rattus norvegicus) (Q9R1A7 whole entry, looked up): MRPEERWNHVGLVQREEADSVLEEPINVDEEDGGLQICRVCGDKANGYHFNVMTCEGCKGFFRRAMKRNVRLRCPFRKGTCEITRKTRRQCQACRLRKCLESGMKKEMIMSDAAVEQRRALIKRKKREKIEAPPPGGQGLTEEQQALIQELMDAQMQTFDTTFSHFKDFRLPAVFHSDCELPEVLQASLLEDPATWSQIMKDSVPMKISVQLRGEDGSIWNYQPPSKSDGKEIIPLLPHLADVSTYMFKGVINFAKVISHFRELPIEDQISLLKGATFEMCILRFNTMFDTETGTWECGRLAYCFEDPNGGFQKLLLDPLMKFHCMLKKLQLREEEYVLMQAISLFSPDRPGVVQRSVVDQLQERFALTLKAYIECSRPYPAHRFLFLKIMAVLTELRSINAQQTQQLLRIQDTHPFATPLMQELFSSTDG
Chain of Nuclear receptor subfamily 1 group I member 2 (Homo sapiens) (O75469 whole entry, looked up): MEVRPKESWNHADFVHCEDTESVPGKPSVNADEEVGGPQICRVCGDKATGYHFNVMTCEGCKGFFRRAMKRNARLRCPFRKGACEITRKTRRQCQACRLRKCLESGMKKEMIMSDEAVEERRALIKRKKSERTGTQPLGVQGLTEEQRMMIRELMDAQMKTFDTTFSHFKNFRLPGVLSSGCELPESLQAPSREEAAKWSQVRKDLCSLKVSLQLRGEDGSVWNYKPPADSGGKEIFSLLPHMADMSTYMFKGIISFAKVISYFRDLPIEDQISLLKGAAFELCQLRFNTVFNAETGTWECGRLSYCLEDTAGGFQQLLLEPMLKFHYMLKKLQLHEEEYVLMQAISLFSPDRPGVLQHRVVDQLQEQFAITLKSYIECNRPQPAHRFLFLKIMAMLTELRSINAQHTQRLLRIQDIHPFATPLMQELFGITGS
Chain of Cytochrome P450 2D6 (Homo sapiens) (P10635 whole entry, looked up): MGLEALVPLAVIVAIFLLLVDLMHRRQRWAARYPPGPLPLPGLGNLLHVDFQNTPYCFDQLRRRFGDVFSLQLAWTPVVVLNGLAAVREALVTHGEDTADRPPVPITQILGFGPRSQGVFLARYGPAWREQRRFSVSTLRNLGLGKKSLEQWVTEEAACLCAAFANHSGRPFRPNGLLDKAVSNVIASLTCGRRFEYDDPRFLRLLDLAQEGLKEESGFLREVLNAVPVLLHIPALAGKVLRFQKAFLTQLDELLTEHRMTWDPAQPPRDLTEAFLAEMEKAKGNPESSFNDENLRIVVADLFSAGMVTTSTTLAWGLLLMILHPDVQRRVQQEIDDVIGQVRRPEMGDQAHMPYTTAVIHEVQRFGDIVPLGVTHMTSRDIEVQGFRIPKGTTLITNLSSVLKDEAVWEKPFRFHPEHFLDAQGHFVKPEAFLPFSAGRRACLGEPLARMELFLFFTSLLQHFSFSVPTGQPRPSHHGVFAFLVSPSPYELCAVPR

Row | Structure (SMILES) | Potency [1] | Potency [2] | Potency [3] | Potency [4] | Potency [5] | Potency [6] | Potency [7] | max activation [8] | Potency [9] | Potency [10] | activity change, negative = cytotoxicity [1] | activity change, negative = cytotoxicity [3] | activity change, negative = cytotoxicity [5]
1 | CCCCCCCCCCCCCO | inactive | inactive | inactive | inactive | inactive | inactive | inactive | – | – | – | – | – | –
2 | C=C[C@H]1CN2CC[C@H]1C[C@@H]2[C@@H](O)c1ccnc2ccc(OC)cc12 | inactive | inactive | inactive | inactive | inactive | – | – | -2.45% (inactive) | – | – | – | – | –
3 | O=Cc1ccccc1C=O | 48.6 µM (active) and inactive | 48.6 µM (active) and inactive | 15.4 µM (active) and inactive | 21.7 µM (active) and inactive | 30.6 µM (active) and inactive | 19.3 µM (active) and inactive | inactive | 5.06% (inactive) | inactive | inactive | – | – | –
4 | CC(C)[C@@H]1CC[C@@H](C)CC1=O | inactive | inactive | inactive | inactive | inactive | – | inactive | -3.74% (inactive) | inactive | inactive | – | – | –
5 | CCc1cccc2c3c([nH]c12)C(CC)(CC(=O)O)OCC3 (stereo unspecified) | inactive | inactive | inactive | inactive | inactive | inactive | 20 µM (active) and inactive | 1.85% (inactive) | inactive | inactive | – | – | –
6 | CC1(C)C(C=C(Cl)Cl)C1C(=O)OCc1cccc(Oc2ccccc2)c1 (stereo unspecified) | inactive | inactive | inactive | inactive | inactive | 24.2 µM (active) | – | 4.94% (inactive) | inactive | inactive | – | – | –
7 | Cc1ccc(N)c([N+](=O)[O-])c1 | inactive | inactive | inactive | inactive | inactive | inactive | 39.4 µM (active) and inactive | – | – | – | – | – | –
8 | CCCCCCCCCCC(CO)CCCCCCCC (stereo unspecified) | inactive | inactive | inactive | inactive | inactive | inactive | inactive | -1.75% (inactive) | inactive | inactive | – | – | –
9 | CC1(C)OC(=O)NC1=O | inactive | inactive | inactive | inactive | inactive | – | inactive | – | – | – | – | – | –
10 | CC(=O)Nc1ccc2c(c1)Cc1cc(NC(C)=O)ccc1-2 | inactive | inactive | inactive | inactive | inactive | – | inactive | – | – | – | – | – | –
11 | CN1CCOCC1 | inactive | inactive | inactive | inactive | inactive | – | – | – | – | – | – | – | –
12 | C=C[C@H]1CN2CC[C@H]1C[C@H]2[C@H](O)c1ccnc2ccc(OC)cc12 | 30.6 µM (active) | inactive | inactive | inactive | inactive | – | – | -0.698% (inactive) | – | – | – | – | –
13 | Clc1ccc(Sc2cc(Cl)c(Cl)cc2Cl)cc1 | inactive | inactive | inactive | inactive | inactive | 59.5 µM (active) and inactive | inactive | – | – | – | – | – | –
14 | c1ccc2c(c1)[nH]c1ccccc12 | inactive | inactive | inactive | inactive | inactive | 47.7 µM (active) and 61.1 µM (active) | 39.2 µM (active) and inactive | – | – | – | – | – | –
15 | COC(=O)CC(=O)OC | inactive | inactive | inactive | inactive | inactive | 56.7 µM (active) and inactive | inactive | – | – | – | – | – | –
16 | CCCCCCCCCCCCO | inactive | inactive | inactive | inactive | inactive | inactive | inactive | – | – | – | – | – | –
17 | CCOC(=O)C(C)Oc1ccc(Oc2cnc3cc(Cl)ccc3n2)cc1 (stereo unspecified) | inactive | inactive | inactive | inactive | inactive | – | 32.5 µM (active) | – | – | – | – | – | –
18 | COC(=O)c1ccc(C)cc1 | inactive | inactive | inactive | inactive | inactive | – | inactive | – | – | – | – | – | –
19 | O=S1(=O)CCCO1 | inactive | inactive | inactive | inactive | inactive | inactive | inactive | – | – | – | – | – | –
20 | c1ccc2ncccc2c1 | inactive | inactive | inactive | inactive | inactive | inactive | inactive | – | – | – | – | – | –
21 | Cc1ccc(C)c(O)c1 | inactive | inactive | inactive | inactive | inactive | inactive | inactive | – | – | – | – | – | –
22 | O=[Se](O)O | 24.4 µM (active) | inactive | 54.5 µM (active) | inactive | 24.4 µM (active) | inactive | inactive | – | – | – | 6.76% [at 19 µM] (inactive) | 5.77% [at 19 µM] (inactive) | 2.81% [at 19 µM] (inactive)
23 | OC[C@@H](O)[C@@H](O[C@@H]1O[C@H](CO)[C@H](O)[C@H](O)[C@H]1O)[C@H](O)[C@@H](O)CO | inactive | inactive | inactive | inactive | inactive | inactive | inactive | -8.22% (inactive) | inactive | inactive | – | – | –
24 | CCCCCCOCCOCCO | inactive | inactive | inactive | inactive | inactive | – | – | – | – | – | – | – | –
25 | O=C(O)c1cc(=O)[nH]c(=O)[nH]1 | inactive | inactive | inactive | inactive | inactive | – | 6.34 µM (active) | -3.14% (inactive) | inactive | inactive | – | – | –
